Results published in PubChem BioAssay.
Active and inactive are the calls of the source. Unless noted, the rule behind the calls is not given here.

Columns and labels:
[1] = compound effects on lung adenocarcinoma cell viability – A549, calcein-AM fluorescence, 48 h, basal, profiling panel (AID 1162); conditions: higher = more signal; note: test concentration not given here
[2] = compound effects on differentiated 3T3-L1 adipocyte viability – cell-based, 3T3-L1 adipocytes, calcein-AM fluorescence, 48 h, basal, profiling panel (AID 1163); conditions: 3T3-L1 adipocytes viability, higher = more signal; note: test concentration not given here
[3] = compound effects on hepatocellular carcinoma cell viability – HepG2, calcein-AM fluorescence, 48 h, basal, profiling panel (AID 1164); conditions: higher = more signal; note: test concentration not given here
[4] = compound effects on multiple myeloma cell viability – MM1S, calcein-AM fluorescence, 48 h, basal, profiling panel (AID 1165); conditions: higher = more signal; note: test concentration not given here
[5] = calcein-AM signal in unstimulated myeloma cells – cell-based, calcein-AM fluorescence, 48 h, PK04 Diversity Set, profiling panel (AID 1166); conditions: RPMI8226 myeloma viability, higher = more signal;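 note: cells grown under basal conditions without added stimulus; test concentration not given here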
[6] = JC-1 mitochondrial signal, unstimulated HepG2 cells – cell-based, JC-1 fluorescence, 24 h, 100 nL compound, profiling panel (AID 1167); conditions: HepG2 mitochondrial potential, higher = more signal; note: test concentration not given here
[7] = JC-1 mitochondrial signal, unstimulated adipocytes – cell-based, JC-1 fluorescence, 3T3-L1 adipocytes, 24 h, 100 nL compound, profiling panel (AID 1168); conditions: JC-1 mitochondrial fluorescence, higher = more signal, called active from +8 up or from −8 down; note: test concentration not given here
[8] = JC-1 mitochondrial signal, unstimulated myeloma cells – cell-based, JC-1 fluorescence, RPMI8226, 24 h, 100 nL compound, profiling panel (AID 1169); conditions: JC-1 mitochondrial potential fluorescence, higher = more signal; note: test concentration not given here
[9] = JC-1 mitochondrial signal, unstimulated MM1S myeloma – cell-based, JC-1 fluorescence, 24 h, 100 nL compound, profiling panel (AID 1170); conditions: MM1S mitochondrial potential, higher = more signal; note: test concentration not given here
[10] = resazurin metabolic signal in A549 cells – cell-based, resazurin fluorescence, 24 h, PK04 Diversity Set, profiling panel (AID 1171); conditions: A549 viability, higher = more signal, called active from +8 up or from −8 down; note: test concentration not given here
[11] = resazurin metabolic signal in HepG2 cells – cell-based, resazurin fluorescence, 24 h, PK04 Diversity Set, profiling panel (AID 1172); conditions: HepG2 viability, higher = more signal; note: test concentration not given here
[12] = budding yeast growth changes without added modifier – OD600, strain BY4716, 24 h, basal condition, primary screen (AID 1173); conditions: S. cerevisiae BY4716 growth, OD600, 24 h; higher = more signal, called active from +8 up or from −8 down
[13] = viability profiling in MM1S myeloma cells – cell-based, resazurin fluorescence, basal, 24 h, PK04 Diversity Set, profiling panel (AID 1174); conditions: higher = more signal, called active from +8 up or from −8 down; note: test concentration not given here
[14] = biological target: Dihydroorotate dehydrogenase (quinone), mitochondrial (Plasmodium falciparum (isolate 3D7)) (UniProt Q08210); assay: inhibition of P. falciparum DHODH – biochemical, C-terminal His tag, absorbance 600 nm, primary screen (AID 1175); conditions: PfDHODH enzyme, DCIP absorbance 600 nm; higher = more signal, called active from +8 up or from −8 down;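 note: recombinant parasite enzyme with a five histidine tag at its C terminus; test concentration not given here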
Sequence of Dihydroorotate dehydrogenase (quinone), mitochondrial (Plasmodium falciparum (isolate 3D7)) (Q08210 whole entry, looked up): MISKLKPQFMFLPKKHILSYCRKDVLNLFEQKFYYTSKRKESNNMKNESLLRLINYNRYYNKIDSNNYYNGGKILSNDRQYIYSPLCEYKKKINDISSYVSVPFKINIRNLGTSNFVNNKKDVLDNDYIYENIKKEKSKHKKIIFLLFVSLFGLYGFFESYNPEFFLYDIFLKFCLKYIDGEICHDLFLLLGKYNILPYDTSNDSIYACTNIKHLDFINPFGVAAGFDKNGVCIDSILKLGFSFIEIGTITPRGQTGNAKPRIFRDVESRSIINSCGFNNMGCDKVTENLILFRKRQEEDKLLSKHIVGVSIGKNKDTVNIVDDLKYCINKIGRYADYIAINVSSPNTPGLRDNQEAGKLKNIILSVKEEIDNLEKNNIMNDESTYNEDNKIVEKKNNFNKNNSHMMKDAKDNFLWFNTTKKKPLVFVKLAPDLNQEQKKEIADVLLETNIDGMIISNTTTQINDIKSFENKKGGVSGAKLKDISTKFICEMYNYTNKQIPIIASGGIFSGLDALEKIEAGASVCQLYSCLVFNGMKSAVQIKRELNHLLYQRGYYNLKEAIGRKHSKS

[15] = inhibition of PAO1 biofilm formation – strain PAO1, LB-PBS medium, absorbance 600 nm, primary screen (AID 1176); note: test concentration not given here; conditions: P. aeruginosa PAO1 growth/biofilm, A600, 12 h; higher = more signal
[16] = growth modulation of vineyard yeast isolate – strain RM11-1a, OD600, basal, 24 h, primary screen (AID 1177);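 note: cultures grown under basal conditions with no added stressor; test concentration not given here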; conditions: S. cerevisiae RM11-1a growth, OD600, 24 h; higher = more signal, called active from +8 up or from −8 down
[17] = growth of efflux-deficient E. coli DRC39 – strain DRC39, OD650, 24 h, E. coli filamentation inducers, primary screen (AID 1178);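 note: growth measured as culture turbidity by optical density at 650 nm; test concentration not given here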; conditions: E. coli DRC39 acrAB, higher = more signal, called active from +8 up or from −8 down
[18] = growth of efflux-deficient E. coli DRC39 – strain DRC39, OD650, 48 h, E. coli filamentation inducers, primary screen (AID 1179);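 note: screen aims at cell division blockers that make cells filament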; conditions: E. coli DRC39 delta-acrAB growth, higher = more signal, called active from +8 up or from −8 down
[19] = viability profiling in RPMI8226 myeloma cells – cell-based, resazurin fluorescence, basal, 24 h, PK04 Diversity Set, profiling panel (AID 1180); conditions: higher = more signal;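 note: RPMI8826 multiple myeloma cell line at 5000 cells per well; test concentration not given here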
[20] = biological target: E3 ubiquitin-protein ligase XIAP (Homo sapiens) (UniProt P98170); assay: small molecules binding XIAP protein – biophysical, small-molecule microarray, fluorescence 635 nm, primary screen (AID 1181); conditions: higher = more signal;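 note: score merges 667 nm emission and signal to noise over triplicate slides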
Sequence of E3 ubiquitin-protein ligase XIAP (Homo sapiens) (P98170 whole entry, looked up): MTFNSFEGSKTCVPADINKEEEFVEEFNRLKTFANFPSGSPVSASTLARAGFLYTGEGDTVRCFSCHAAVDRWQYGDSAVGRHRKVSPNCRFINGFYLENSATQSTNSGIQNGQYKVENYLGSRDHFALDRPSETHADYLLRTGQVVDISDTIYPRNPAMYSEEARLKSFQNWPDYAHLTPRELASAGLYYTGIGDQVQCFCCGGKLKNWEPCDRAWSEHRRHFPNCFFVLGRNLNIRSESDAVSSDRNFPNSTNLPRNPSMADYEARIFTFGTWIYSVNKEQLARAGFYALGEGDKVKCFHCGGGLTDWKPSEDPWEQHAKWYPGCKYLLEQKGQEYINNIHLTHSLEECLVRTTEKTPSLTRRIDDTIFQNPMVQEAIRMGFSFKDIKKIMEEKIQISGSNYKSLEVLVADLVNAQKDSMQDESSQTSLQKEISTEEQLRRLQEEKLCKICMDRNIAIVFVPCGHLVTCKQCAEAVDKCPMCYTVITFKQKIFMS

SMILES | z-score [1] | z-score [2] | z-score [3] | z-score [4] | z-score [5] | z-score [6] | z-score [7] | z-score [8] | z-score [9] | z-score [10] | z-score [11] | z-score [12] | z-score [13] | composite z-score [14] | z-score [15] | z-score [16] | z-score [17] | z-score [18] | z-score [19] | composite z-score [20]
O=c1cccc(-c2ccccc2C(F)(F)F)o1 | -0.976 | -0.0994 | 0.21 | 0.634 | -0.475 | -0.72 | 0.254 (inactive) | 0.835 | -1.3 | -0.262 (inactive) | -0.719 | -3.23 (inactive) | -0.256 (inactive) | -0.636 (inactive) | 0.698 (inactive) | -0.432 (inactive) | -0.736 (inactive) | -0.275 (inactive) | -0.59 | 0.144
COC(=O)[C@@]1(Cc2ccc(F)cc2)[C@H]2c3cc(C(=O)N(C)C)n(CCn4cc([N+](=O)[O-])nc4C)c3C[C@H]2CN1C(=O)c1ccccc1 | -0.771 | -0.417 | 0.346 | -0.737 | 0.211 | 0.443 | -0.596 (inactive) | 0.0282 | -0.54 | -0.792 (inactive) | -1.02 | 1.94 (inactive) | -1.05 (inactive) | -0.165 (inactive) | 0.122 (inactive) | 0.502 (inactive) | -0.984 (inactive) | -0.566 (inactive) | -0.801 | 0.267
CN1C(=O)C2C=CC(C(O)c3ccc(-c4ccccc4)s3)N(Nc3ccccc3)C2C1=O (stereo not given) | -0.485 | -1.2 | -0.99 | -0.467 | -1.64 | -1.44 | -0.896 (inactive) | -0.364 | -0.138 | -0.086 (inactive) | -0.208 | -1.02 (inactive) | -1.03 (inactive) | 0.71 (inactive) | 1.6 (inactive) | 0.0727 (inactive) | 0.243 (inactive) | -0.0198 (inactive) | -0.985 | 0.148
C=CCC(OC(C)=O)[C@@H]1[C@@H](N(Cc2cccc3ccccc23)C(=O)c2ccc(C)cc2)c2cc(OCCCO)ccc2N1C(=O)c1ccc2ccccc2n1 (stereo not given in full) | 0.375 | 0.694 | 1.14 | 0.823 | -0.473 | 2.11 | 0.199 (inactive) | 0.187 | -1.25 | 0.34 (inactive) | 0.374 | -1.13 (inactive) | 0.36 (inactive) | -1.35 (inactive) | -0.877 (inactive) | -1.88 (inactive) | 0.257 (inactive) | 0.91 (inactive) | 0.78 | -0.0535
C=CC[C@@]1(C(=O)N(C)C)N=C(c2ccc(OCCCO)cc2)O[C@@H]1c1ccccc1 | -0.511 | -0.681 | -0.815 | -1.01 | 0.127 | -0.644 | -0.895 (inactive) | -0.305 | -0.491 | 0.79 (inactive) | 0.879 | -2.54 (inactive) | -0.235 (inactive) | 0.13 (inactive) | 0.95 (inactive) | -0.422 (inactive) | -0.936 (inactive) | -0.649 (inactive) | 0.267 | -0.33
CCCCC(=C=CC[C@@H](O)c1ccc(OCCO)cc1)C[C@@H](O)c1ccccn1 | -0.0074 | 0.0358 | 0.333 | -2.63 | -0.616 | -1.05 | -1.58 (inactive) | -0.674 | -0.94 | -0.477 (inactive) | -0.517 | -1.12 (inactive) | -0.769 (inactive) | -8.71 (active) | 0.932 (inactive) | 0.43 (inactive) | 0.753 (inactive) | 0.239 (inactive) | -0.541 | 0.133
C=CCC(OC(C)=O)[C@@H]1[C@@H](N(Cc2cc3ccccc3o2)C(=O)Cc2ccc(OC)cc2)c2cc(OCCCO)ccc2N1C(=O)Cc1ccc2ccccc2c1 (stereo not given in full) | 0.583 | 0.592 | -0.118 | 0.0786 | -0.929 | 2.27 | -0.315 (inactive) | 0.00245 | -0.692 | -1.16 (inactive) | -1.22 | -0.379 (inactive) | 0.499 (inactive) | 0.65 (inactive) | -0.17 (inactive) | 0.101 (inactive) | -0.529 (inactive) | -0.94 (inactive) | -0.216 | 0.308
COC(=O)[C@@]1(Cc2ccccc2)[C@@H]2[C@@H](CC(=O)[C@H]2CC(=O)C(=O)N(C)C)CN1C(=O)c1ccccc1 | 0.258 | -0.103 | 0.0925 | -0.822 | 0.397 | 1.23 | -0.239 (inactive) | 0.209 | -1.31 | -0.658 (inactive) | 0.166 | 1.55 (inactive) | -1.18 (inactive) | 0.823 (inactive) | 0.535 (inactive) | 1.02 (inactive) | -0.49 (inactive) | -0.0021 (inactive) | -0.0757 | 0.0464
C=CCC(OC(C)=O)[C@@H]1[C@@H](N(Cc2cc3ccccc3o2)C(=O)c2cccc3ccccc23)c2cc(OCCCO)ccc2N1C(=O)c1ccc2ccccc2c1 (stereo not given in full) | 0.668 | 0.935 | 0.0108 | 0.364 | -1.98 | 1.93 | -1.18 (inactive) | -0.276 | -0.42 | -1.55 (inactive) | -1.18 | -0.469 (inactive) | -0.581 (inactive) | 0.0769 (inactive) | -0.227 (inactive) | -0.389 (inactive) | -0.423 (inactive) | -0.797 (inactive) | -0.855 | -0.146
